# Assay outcomes as filed in PubChem BioAssay.
# MEKK3 PB1 HTS = modulators of MEKK3-MEK5 PB1 binding, primary screen, biochemical, wildtype MEKK3, multiplex bead flow cytometry, Alexa488-MEK5. Mitogen-activated protein kinase kinase kinase 3 (Homo sapiens), Q99759. bead-based flow cytometry, Alexa488-MEK5 binding to MEKK3; actives lie on both sides; 0 = blocked by unlabeled MEK5, 100 = vehicle. binding response (% of control), % at 10 µM. hit rate 1.4% among 290,000. AID 1529, 2009;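 active = binding response more than 3 SD above or below the average of its plate-row segment, actives on both sides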;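 also: Alexa488 bead fluorescence after subtracting the streptavidin-only scavenger bead signal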
# Target sequence (Q99759 whole entry, looked up): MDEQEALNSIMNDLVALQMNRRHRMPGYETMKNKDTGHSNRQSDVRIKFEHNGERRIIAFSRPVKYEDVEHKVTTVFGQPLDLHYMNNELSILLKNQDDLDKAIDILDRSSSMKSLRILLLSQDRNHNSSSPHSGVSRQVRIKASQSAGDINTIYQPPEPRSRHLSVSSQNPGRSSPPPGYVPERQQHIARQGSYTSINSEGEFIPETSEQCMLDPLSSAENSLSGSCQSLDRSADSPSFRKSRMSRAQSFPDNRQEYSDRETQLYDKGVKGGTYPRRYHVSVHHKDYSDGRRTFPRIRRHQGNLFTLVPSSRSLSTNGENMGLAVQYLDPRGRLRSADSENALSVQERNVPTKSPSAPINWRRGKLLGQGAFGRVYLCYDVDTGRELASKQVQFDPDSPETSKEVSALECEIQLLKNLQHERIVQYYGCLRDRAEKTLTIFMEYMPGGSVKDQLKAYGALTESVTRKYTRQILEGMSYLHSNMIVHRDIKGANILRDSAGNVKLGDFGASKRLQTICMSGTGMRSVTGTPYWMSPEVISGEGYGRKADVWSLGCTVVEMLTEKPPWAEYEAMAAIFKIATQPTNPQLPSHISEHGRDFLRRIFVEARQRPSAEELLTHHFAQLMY
# PREPL inhibitor = PREPL enzyme inhibitors, primary screen, biochemical, fluorescence polarization; inhibition, % at 5.96 µM; hit rate 0.68% among 320,000; AID 2751, 2010; recombinant PREPL, fluorescence polarization activity-based probe; Prolyl endopeptidase-like (Homo sapiens), Q4J6C6; in the data active = inhibition above about 43%;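 also: 0% = enzyme with DMSO and 100% = wells lacking enzyme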
# ATG4B inhibitor = ATG4B protease inhibitors, primary screen, biochemical, fluorescence, uHTS. Cysteine protease ATG4B (Homo sapiens), Q9Y4P1. ATG4B cleavage of LC3-PLA2, NBD-HPC fluorescence, 1 h. inhibition, % at 8.33 µM. hit rate 0.51% among 340,000; in the data active = inhibition above about 40%
# MEKK2wt PB1 HTS = modulators of MEK5 binding to wildtype MEKK2, primary screen, biochemical, multiplex bead flow cytometry, Alexa488-MEK5; AID 1531, 2009; binding response (% of control), % at 10 µM; hit rate 1.1% among 290,000; Mitogen-activated protein kinase kinase kinase 2 (Homo sapiens), Q9Y2U5; Alexa488-MEK5 binding to MEKK2 WT; actives lie on both sides; in the data active = binding response below about 67% or above about 130%
# MEKK2 mut-MEK5 = MEK5 binding signal on mutant MEKK2 PB1, primary screen, biochemical, multiplex bead flow cytometry, Alexa488-MEK5; Alexa488-MEK5 binding to MEKK2 mutant; percent response, % at 10 µM; hit rate 0.35% among 290,000; in the data active = percent response above about 24%, passing the limit was not always enough
# UBC13 polyUb = UBC13 polyubiquitin chain formation inhibitors, primary screen, biochemical, TR-FRET, uHTS | Ubiquitin-conjugating enzyme E2 N (Homo sapiens), P61088 | inhibition, % at 20 µM | hit rate 0.47% among 330,000 | AID 485273, 2010; in the data active = inhibition above about 45%, passing the limit was not always enough
# MEKK2wt confirm = modulators of MEK5 binding to wildtype MEKK2, confirmation, biochemical, single concentration, multiplex bead flow cytometry; shares compounds with MEKK3 PB1 HTS; Alexa488-MEK5 binding to MEKK2 WT; actives lie on both sides; binding response (% of control), % at 10 µM; hit rate 2.4% among 5,900; AID 1892, 2009; in the data active = binding response below about 16% or above about 210%; inactive = in between
# MEKK2mut confirm = mutant MEKK2 PB1-MEK5 binding signal retest – biochemical, single concentration, multiplex bead flow cytometry, confirmation. percent response, % at 10 µM. Alexa488-MEK5 binding to MEKK2 mutant. shares compounds with MEKK3 PB1 HTS. AID 1893, 2009. hit rate 2% among 5,900; in the data active = percent response mostly above about 71%, no sharp cut-off; inactive = mostly below about 38%;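 also: higher means compound restores mutant binding toward wildtype level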
# MEKK3 confirm = MEKK3 wild-type PB1 binding to MEK5, inhibitors, confirmation, biochemical, bead multiplex flow cytometry, single concentration, wildtype; shares compounds with MEKK3 PB1 HTS; Alexa488-MEK5 binding to MEKK3; active compounds read low; binding response (% of control), % at 10 µM; hit rate 1.8% among 5,900;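 active = binding response below 72% of control, or above a set upper limit, though filed actives all read lower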;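 also: 100% = DMSO only wells and 0% = binding blocked by excess unlabeled MEK5; lower values mean stronger disruption of MEK5 binding to MEKK3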
# The depositor's hits bear a star; nt = not tested or not shown; [ ] = another dose, or the depositor's remark. Hits are enriched below; roughly 3.1% of the tested compounds scored in any of these assays.
SMILES,MEKK3 PB1 HTS,PREPL inhibitor,ATG4B inhibitor,MEKK2wt PB1 HTS,MEKK2 mut-MEK5,UBC13 polyUb,MEKK2wt confirm,MEKK2mut confirm,MEKK3 confirm
COc1ccc(C(CNC(=O)Cc2ccccc2F)N2CCCCC2)cc1 (stereo unspecified),131*,15,3,113,-1,-8,108,-1,103
CCc1ccc(NC(=O)C/C(C)=N/NC(=O)OCc2ccc(OC)cc2)cc1,136*,1,-10,107,1,22,101,0,100
CC1c2ccccc2N(NC(=O)Cc2ccccc2)C1C (stereo unspecified),135*,6,0,131,28,3,101,1,102
Nc1nc(Nc2ccc(Cl)cc2)nc2ccccc12,103,7,6,126,8,13,nt,nt,nt
CCN(CC)C(=O)CN1C(=O)C2(OCC(C)(C)CO2)c2ccccc21,nt,0,-9,nt,nt,-17,nt,nt,nt
Cc1ccc(NC(=O)CN2C(=O)N/C(=C/c3ccc4c(c3)OCCO4)C2=O)cc1,101,-4,-3,95,-6,-13,nt,nt,nt
C/C(=N\NC(=O)c1cccc(S(=O)(=O)N2CCCC2)c1)c1ccc(C)cc1,nt,-7,-2,nt,nt,-5,nt,nt,nt
O=C(Nc1ccc(Cn2ccnc2)cc1)c1cccc(C(F)(F)F)c1,105,nt,-1,108,3,0,nt,nt,nt
Cc1nnc(SCC(=O)NNC(=O)C(C)C)[nH]c1=O,134*,1,8,106,4,7,107,-2,104
CC(=O)N1CCN(c2ccccc2NC(=O)COc2ccc(Cl)cc2Cl)CC1,102,15,-10,100,2,0,nt,nt,nt
CN(C)S(=O)(=O)c1cccc(NC(=S)Nc2cc(Cl)cc(Cl)c2)c1,111,-6,9,150*,10,6,114,3,107
COc1ccc(N2CCC(CNC(=O)Nc3cccc(OC)c3)C2)cc1 (stereo unspecified),99,16,1,100,2,-2,nt,nt,nt
CCOc1ccc(NC(=O)c2c(NC(=O)CNCCN3CCOCC3)sc3c2CCC3)cc1,97,21,-3,105,5,-4,nt,nt,nt
CCN(CC)c1ccc(/C=c2/sc3nnc(-c4ccccc4C)n3c2=O)cc1,101,-15,-3,nt,318*,-20,107,37,85
Nc1ccc(S(=O)(=O)Nc2nccc(/C=C/c3ccccc3F)n2)cc1,134*,8,5,116,0,-3,95,-3,97
C=CCN1C(=O)/C(=C/c2ccsc2)SC1=S,102,-4,4,101,3,-9,nt,nt,nt
Cc1nc(C)c(C(=O)NNS(=O)(=O)c2ccccc2)s1,140*,10,-4,107,0,-25,100,0,103
C#CC(=O)N(c1ccc(OC)c(OC)c1)C(C(=O)NC1CCCC1)c1cccs1 (stereo unspecified),125*,-7,-7,114,11,-4,104,-2,100
CCOc1ccc(NC(=O)c2ccc(NC(=O)c3cn4c5c(c(N6CCN(C)CC6)c(F)cc5c3=O)OCC4C)cc2)cc1 (stereo unspecified),45*[inhibitor],11,-7,70,-8,16,181,40,85
Cc1cc(C(=O)O)ccc1-n1c(C)ccc1C,nt,5,nt,nt,nt,18,nt,nt,nt
CCCN1C2CCCC1CC(NC(=O)NC1CCCCC1)C2 (stereo unspecified),2.0*[inhibitor],3,-2,2.0*[inhibitor],-14,6,101,2,100
Cc1cc(C)c([N+](=O)[O-])cc1-c1ccc(/C=N/c2c(-c3ccco3)nc3ccccn23)o1,89,17,-1,-3.0*[inhibitor],-2,-100,79,-5,82
C=CC[C@@H](CC(=O)N[C@H](CO)Cc1ccccc1)C(=O)N[C@H](COC(=O)[C@@H](CC=C)CC(=O)OC(C)(C)C)Cc1ccccc1,nt,11,-1,nt,nt,5,nt,nt,nt
COc1cc(CNCCSc2nnnn2C)cc(Br)c1OCc1ccccc1F,96,-51,-4,104,-5,15,nt,nt,nt
COc1ccnc2c1c(=O)n(Cc1c(F)cccc1Cl)c(=O)n2C,100,9,1,102,4,9,nt,nt,nt
SMILES,MEKK3 PB1 HTS,PREPL inhibitor,ATG4B inhibitor,MEKK2wt PB1 HTS,MEKK2 mut-MEK5,UBC13 polyUb,MEKK2wt confirm,MEKK2mut confirm,MEKK3 confirm
CNC(=O)N(O)C1N(NC(=O)Nc2cccc3ccccc23)C(=S)SC1(C)C (stereo unspecified),132*,1,-7,105,1,-4,101,3,100
CN(Cc1ccco1)C(=O)CSc1nc(C2CC2)n(-c2ccccc2)n1,nt,nt,-1,nt,nt,-6,nt,nt,nt
Cc1cccc(C(C)C)c1NC(=O)CN(C)Cc1cccc(F)c1,101,-5,4,102,0,3,nt,nt,nt
Cc1ccc(NC(=O)CSCc2cc(=O)n3ccsc3n2)c(C)c1,100,9,0,100,-1,-4,nt,nt,nt
Cc1ccc2c(c1)N(C(C)C(=O)NCc1ccc3c(c1)OCO3)C(=O)CO2 (stereo unspecified),30*[inhibitor],5,-3,29*[inhibitor],-14,6,130,12,107
O=C(CC1N=C2c3ccccc3N=C(SCc3ccc(F)cc3)N2C1=O)NCc1ccco1 (stereo unspecified),2.0*[inhibitor],12,11,2.0*[inhibitor],-16,6,100,0,105
Cc1ccc(C2=Nn3c(COc4ccc(Cl)cc4)nnc3SC2CC(=O)O)cc1 (stereo unspecified),101,-12,4,96,0,-1,nt,nt,nt
CN(C)C(=O)NCc1ccc(S(N)(=O)=O)cc1,39*[inhibitor],2,4,50,-8,0,100,1,102
O=C(Nc1nnc(-c2ccccc2Cl)s1)C1CCN(S(=O)(=O)c2ccc(Cl)cc2)CC1,140*,-1,-14,100,0,0,101,0,101
